DT40 TDP1 no CPT: qHTS for Inhibitors of human tyrosyl-DNA phosphodiesterase 1 (TDP1): qHTS in cells in absence of CPT; Potency, µM (series often up to 46.2 µM), actives largely listed as inhibitors; 420,000 compounds, 15% hits; DT40 Tdp1-/- hTDP1 cells, no CPT, ATP luminescence, 48 h; also: nearly all actives have a fitted effect of over 55% in size
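Chicken DT40 Tdp1-/- cells stably complemented with human TDP1 were seeded at 400 cells/well with DMSO in place of 20 nM camptothecin. After compound pinning, cells grew at least 48 hr at 37 °C; viability read by CellTiter-Glo luminescence.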
Gal4-VP16 FLuc: Gal4-VP16 reporter inhibition counter-screen; Potency, µM (titrated, usually from 53.6 µM), most hits filed as inhibitors; Drosophila S2 Gal4-VP16 UAS-luciferase, luminescence, 20 h; AID 2546; 310,000 compounds, 3.5% hits;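 also: Gal4-VP16 expression switched on by copper sulfate through the metallothionein promoter; nearly all actives have a fitted effect of over 50% in size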
DT40 TDP1 CPT: growth inhibition of DT40 Tdp1-/-;hTDP1 cells with camptothecin (screen for TDP1 inhibitors); 420,000 compounds, 12% hits; chicken DT40 Tdp1-/-;hTDP1 cells + 20 nM CPT, ATP luminescence, 48 h; AID 686979; Potency, µM (titrated, usually from 46.2 µM), hits mostly inhibitors; also: nearly all actives have a fitted effect of over 55% in size
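Cell growth measured by CellTiter-Glo luminescence after a minimum 48 h, 37 C compound exposure with 20 nM CPT in Tdp1-knockout DT40 cells stably expressing hTDP1, seeded 400/well; qHTS titration format.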
IL-1B inflam inh: inhibitors of inflammasome signaling (IL-1 beta secretion). THP-1 LPS/ATP IL-1B secretion, AlphaLISA, 16 h; stronger effect = lower value. activity change, % at 57.5 µM. 360,000 compounds, 4.7% hits. AID 743279; in the data active = activity change below about -50%; inconclusive = mostly about -30% to -49%
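Secreted IL-1B measured by AlphaLISA bead assay after 16 h compound exposure of THP-1 cells; compounds (final up to 57.5 uM) added 1 h before LPS (250 ng/mL) and ATP (1.25 mM) stimulation; lower signal means less secretion.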
RORg inh: ROR gamma (mouse) transcription inhibition; 310,000 compounds, 5.4% hits; AID 2551; Drosophila S2 Gal4-RORgamma UAS-luciferase reporter, 20 h; Potency, µM (titrated, usually from 53.6 µM), most hits filed as inhibitors; also: nearly all actives have a fitted effect of over 60% in size
Target sequence (P51450 whole entry, looked up, the tested form may be a part): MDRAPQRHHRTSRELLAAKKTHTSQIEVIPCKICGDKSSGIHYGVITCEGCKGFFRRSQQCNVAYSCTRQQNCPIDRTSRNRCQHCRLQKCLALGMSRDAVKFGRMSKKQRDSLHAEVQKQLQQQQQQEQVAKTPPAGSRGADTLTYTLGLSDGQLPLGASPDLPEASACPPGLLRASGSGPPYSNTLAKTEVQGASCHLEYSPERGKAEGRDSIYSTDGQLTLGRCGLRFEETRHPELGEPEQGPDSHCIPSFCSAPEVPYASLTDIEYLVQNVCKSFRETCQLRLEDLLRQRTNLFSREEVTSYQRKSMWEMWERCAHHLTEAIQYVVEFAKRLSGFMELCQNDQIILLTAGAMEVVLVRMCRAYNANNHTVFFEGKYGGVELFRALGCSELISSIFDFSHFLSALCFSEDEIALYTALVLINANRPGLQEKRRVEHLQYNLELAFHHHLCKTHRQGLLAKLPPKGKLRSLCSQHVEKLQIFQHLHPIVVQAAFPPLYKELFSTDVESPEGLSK
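Stable Schneider cell line, Gal4 DNA-binding domain fused to ROR gamma, UAS-luciferase. Cmpd 1 hr RT → CuSO4 700 uM final → 20 hr RT → luciferase reagent 10 min → luminescence.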
ELG1 repair inh: ELG1-dependent DNA repair inhibition; HEK293T ELG1-luciferase reporter, luminescence, 16 h; DNA damage induced by 5-fluorouridine; Potency, µM (highest dose often 46.1 µM), hits mostly inhibitors; 330,000 compounds, 2.3% hits; also: nearly all actives have a fitted effect of over 55% in size
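Luminescence from the luciferase reporter, measured 30 min after ONE-Glo reagent at room temperature, was the read-out. Beforehand, 2,000 cells per well were exposed for 16 hr at 37 °C to 5-fluorouridine together with compound or vehicle.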
Numbers stand for hits; 0 = inactive; ? = inconclusive; - = no result given; [ ] = dose if it differs, or a comment. Hits are enriched below; roughly 21% of the tested compounds scored in any of these assays. Unless noted, calls follow the shape of the dose curve; as a rule, active = well fitted curve in the direction sought with a large enough effect; inconclusive = small, poorly fitted or top-dose-only effect, or another doubt; inactive = no such curve, though single readings can be large; an effect the other way counts as inactive or inconclusive.

SMILES | DT40 TDP1 no CPT | Gal4-VP16 FLuc | DT40 TDP1 CPT | IL-1B inflam inh | RORg inh | ELG1 repair inh
CC1(C(=O)O)CCCN(C(=O)c2ccc3c(c2)C(C)(C)CCC3(C)C)C1 (centres undefined) | 0 | - | 0 | 0 | - | -
CCOC(=O)c1ccc(NC(=S)N(CCCN2CCN(CC)CC2)Cc2cccs2)cc1 | 18µM | 0 | ? | 0 | 0 | 0
C[N+]1(CC2COC3(CCCCC3)O2)CCCC1 (centres undefined) | 0 | 0 | 0 | 0 | 0 | 0
CCOc1ccc(NC(=O)c2c(NC(=O)CN3CCCC3)sc3c2CCC3)cc1 | 12µM | 4.5µM | ? | 0 | 4.5µM | 0
CN1CCN(S(=O)(=O)c2cnccc2N2CCN(c3cccc(Cl)c3)CC2)CC1 | 18µM | 0 | 18µM | -50 | ? | 0
COC(=O)c1ccc(-c2csc(NC(=O)c3ccc(S(=O)(=O)N4CCc5ccccc5C4)cc3)n2)cc1 | 5.8µM | 0 | 7.31µM | 0 | 0 | 0
O=C(CN1CCN(S(=O)(=O)c2ccccc2)CC1)Nc1cccc(C(F)(F)F)c1 | ? | ? | 16.4µM | 0 | 0 | ?
O=C1CCCC(O)=C1Sc1cc(Cl)c(Cl)cc1Cl | ? | - | ? | 0 | - | -
COc1cccc(OCCCCn2c(-c3ccc(Cl)cc3)nc3ccccc3c2=O)c1 | 0 | - | 0 | - | - | -
CCc1nnc(N/N=C/c2c(Cl)cccc2Cl)n1N | 0 | ? | 0 | 0 | ? | 0
CCN(CC)CCCn1c(-c2ccccc2)nc2c(N3CCOCC3)nc(C)nc21 | - | 0 | - | - | 0 | -
COc1ccc(/C=N/NC(=O)c2ccc(C)cc2)cc1CN1CCN(c2ccc(F)cc2)CC1 | ? | 0 | 0 | 0 | 0 | ?
CC(C)CCn1c(O)c(N=Nc2ccccn2)c2ccccc21 | ? | 11µM | ? | 0 | 14µM | ?
Cn1c(=O)oc2cc(S(=O)(=O)N3CCCC(C(=O)NCCN4CCOCC4)C3)ccc21 (centres undefined) | 0 | 0 | 0 | 0 | 0 | 0
O=C(c1ccc(-c2nc3ccccc3s2)s1)N1CCOCC1 | ? | ? | ? | 0 | 4.47µM | ?
O=C(Nc1ccccc1F)c1coc(=O)c(Br)c1 | 1.6µM | ? | 0.52µM | 0 | 0 | ?
CC(=O)c1cccc(-c2ccnc3c2CC(C(=O)NCc2ccc(N4CCN(C)CC4)cc2)O3)c1 (centres undefined) | ? | - | 0 | 0 | - | -
O=C(CN1CCN(CC(=O)Nc2ccc(Cl)cc2)CC1)Nc1ccc(F)cc1 | 0 | 0 | 0 | 0 | 0 | 0
COC(=O)c1c(NC(=O)CS(=O)(=O)c2ccccc2)sc(C)c1C | 20.6µM | - | ? | 0 | - | ?
CCCCc1cc(=O)oc2cc(OCc3cc(OC)c(OC)c(OC)c3)c(Cl)cc12 | 15µM | 0[0.365 µM] | ? | 0 | 0 | 0
O=C(NC(=S)Nc1ccccc1O)c1ccccc1Cl | 0 | ? | 0 | 0 | 7.1µM | ?
COc1ccc(C=O)cc1CN1CCCN(Cc2ccc(Cl)cc2)S1(=O)=O | ? | 0 | ? | 0 | 0 | 0
COc1ccc(NC(=O)c2cc(-c3cc(Cl)ccc3O)n[nH]2)c(OC)c1 | 0 | 0 | 0 | 0 | 0 | 0
COc1ccc(C(=O)NCC(c2ccc3c(c2)OCO3)N2CCN(c3ccc(OC)cc3)CC2)cc1 (centres undefined) | 5.8µM | - | 3.3µM | 0 | - | ?
O=C1CC[C@@H](C(=O)N[C@H]2C[C@@H]2c2ccccc2)N1 | 0 | - | 0 | - | - | -
SMILES | DT40 TDP1 no CPT | Gal4-VP16 FLuc | DT40 TDP1 CPT | IL-1B inflam inh | RORg inh | ELG1 repair inh
O=C(CCCl)N(Cc1nc2ccccc2c(=O)[nH]1)Cc1cccs1 | 0 | 0 | 0 | ? | 11.2µM | 0
CCc1cc(=O)oc2c(CN3CCN(C)CC3)c(O)ccc12 | 0 | 0 | 0 | 0 | 0 | 0
CCOC(=O)c1cc(OC)c2cccc(CN3CCC(C)(C(=O)NCCOC)C3)c2c1 (centres undefined) | ? | - | ? | 0 | - | -
CCn1nnnc1SCC(=O)Nc1ccc(F)cc1 | ? | 0 | 0 | 0 | 0 | 0
CCCn1c(-c2ccc(F)cc2)nc2c(NCCCN(CCO)CCO)nc(C)nc21 | - | 0 | - | - | 0 | -
Cc1ccc2nc(N(Cc3cccnc3)C(=O)Cc3ccccc3)sc2c1 | 0 | - | 0 | - | - | -
CCOc1cccc(OCCCCn2cnc3ccccc3c2=O)c1 | 0 | 0 | 0 | 0 | 0 | 0
O=C(COc1ccc([N+](=O)[O-])cc1)NC(C(=O)O)C(O)c1cccc([N+](=O)[O-])c1 (centres undefined) | 0 | 0 | 0 | 0 | 0 | 0
CCOc1ccc(/C=C(\C#N)C(=O)Nc2sc3c(c2C(=O)OC)CCC3)cc1OC | 0 | - | 0 | - | - | -
C=CC[C@@H](CC(=O)N(CCO)Cc1ccccc1)C(=O)N[C@H](COC(=O)[C@@H](CC=C)Cc1ccc(F)cc1)C(C)(C)C | 13µM | - | 21µM | -83 | - | ?
CC(=O)c1cccc(NC(=O)C2CCCN(c3nnc(-n4cccc4)s3)C2)c1 (centres undefined) | 16.4µM | - | ? | - | - | -
COCCOC(=O)C1=C(C)NC(=O)NC1c1cn(-c2ccccc2)nc1-c1ccccc1 (centres undefined) | 0 | - | 0 | - | - | -
COc1ccc2c(c1)c1c(c(=O)n(-c3ccc(C)cc3)c(=O)n1CC(=O)N1CCCC1)n2C | 21µM | - | 16µM | - | - | -
O=C(CN1C(=O)C2(OCCO2)c2cc(Br)ccc21)NO | 0 | - | 0 | -55 | - | -
CC(=O)c1c(C)[nH]c(C(=O)N2CCN(S(=O)(=O)c3ccc(C)cc3C)CC2)c1C | 18µM | - | ? | 0 | - | ?
COc1ccccc1OCc1nc(-c2cccc(C)c2)no1 | 0 | - | 0 | - | - | -
NCc1nc2cccnc2n1Cc1ccccc1Cl | 0 | - | 0 | - | - | -
O=C(Nc1cccc(C(=O)Nc2ccc(Cl)cn2)c1)c1ccccc1 | 0 | 0 | ? | ? | 0 | 0
CCOC(=O)c1c(C)c(C(=O)Nc2cc(OC)ccc2OC)c(C)n1CC | 18µM | 0 | 6.5µM | 0 | 0 | ?
Oc1ccc(CN2CCN(Cc3ccccc3)CC2)c2cccnc12 | ? | 0 | 20.6µM | 0 | 0 | 0
COc1ccc(Cn2c(CO)cnc2SCC(=O)Nc2ccc3c(c2)OCCO3)cc1 | ? | - | 0 | - | - | -
COc1ccc(/C=C2\SC(=S)N(CCC(=O)NC3C=CS(=O)(=O)C3)C2=O)cc1 (centres undefined) | 0 | 0 | 0 | ? | ? | 0
CC(=O)Nc1ccc(NC(=O)c2cnn(-c3ccccc3)c2C2CCN(C(=O)OC(C)(C)C)CC2)cc1 | 0 | - | 0 | - | - | -
COc1ccc(/C=N/NC(=O)c2ccn[nH]2)cc1CN1CCOCC1 | 0 | 0 | 0 | 0 | 0 | ?
COC(=O)c1ccccc1 | - | 0 | - | - | 0 | -
COc1cccc(CN(C)C(=O)CNC(=O)c2ccc(-c3ccccc3)cc2)c1OC | ? | 0 | ? | -63.2 | ? | ?

Screening results as filed in PubChem.
